Reference: the supplement of paper PMC6555819

Assays:
Assay in all cases: PBM binding z-score (relative to random genomic background probes); higher = stronger binding; sequences stand for … in GC…GCGATTGACAGCGTAGAATGAAGG
[1] = tested on: FXR:RXRa (NR concentration 270 nM, RXRa partner concentration 90 nM)
Procedure, shortened: (§1)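 Scanned fluorescence from custom Agilent 4×180K protein-binding microarrays was regression-normalized. Binding z-scores use random background probes as reference. Ligand-free nuclear receptor dimers were incubated on the arrays for 1 h and detected with antibodies against each partner (one per run).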

[2] = tested on: LXRa:RXRa (NR concentration 270 nM, RXRa partner concentration 90 nM)
Procedure, shortened: as §1

[3] = tested on: LXRa homodimer (NR concentration 270 nM)
Procedure, shortened: as §1

[4] = tested on: LXRb:RXRa (NR concentration 270 nM, RXRa partner concentration 90 nM)
Procedure, shortened: as §1

[5] = tested on: LXRb homodimer (NR concentration 270 nM)
Procedure, shortened: as §1

[6] = tested on: PPARa:RXRa (NR concentration 270 nM, RXRa partner concentration 90 nM)
Procedure, shortened: as §1

[7] = tested on: PPARg:RXRa (NR concentration 180 nM, RXRa partner concentration 90 nM)
Procedure, shortened: as §1

[8] = tested on: PPARg:RXRa 270nM:90nM, anti-RXR (NR concentration 270 nM, RXRa partner concentration 90 nM)
Procedure, shortened: as §1

[9] = tested on: PPARg:RXRa 30nM:10nM, anti-RXR (NR concentration 30 nM, RXRa partner concentration 10 nM)
Procedure, shortened: as §1

[10] = tested on: PPARg:RXRa 90nM:30nM, anti-RXR (NR concentration 90 nM, RXRa partner concentration 30 nM)
Procedure, shortened: as §1

[11] = tested on: PPARg:RXRa DBDmut IVT, anti-RXR (DBD mutation: RXRa K156A/R161A, NR concentration 270 nM, RXRa partner concentration 90 nM)
Procedure, shortened: as §1

[12] = tested on: PPARg:RXRa IVT, anti-PPARg (NR concentration 270 nM, RXRa partner concentration 90 nM)
Procedure, shortened: as §1

[13] = tested on: PPARg DBDmut:RXRa IVT, anti-PPARg (DBD mutation: PPARg1 K132A/R137A, NR concentration 270 nM, RXRa partner concentration 90 nM)
Procedure, shortened: as §1

[14] = tested on: PPARg DBDmut IVT, anti-PPARg (DBD mutation: PPARg1 K132A/R137A, NR concentration 270 nM)
Procedure, shortened: as §1

[15] = tested on: PPARg homodimer (NR concentration 180 nM)
Procedure, shortened: as §1

[16] = tested on: PXR:RXRa (NR concentration 270 nM, RXRa partner concentration 90 nM)
Procedure, shortened: as §1

[17] = tested on: PXR homodimer (NR concentration 270 nM)
Procedure, shortened: as §1

[18] = tested on: RARa:RXR (NR concentration 270 nM, RXRa partner concentration 90 nM)
Procedure, shortened: as §1

[19] = tested on: RARa homodimer (NR concentration 270 nM)
Procedure, shortened: as §1

[20] = tested on: RARb:RXRa (NR concentration 270 nM, RXRa partner concentration 90 nM)
Procedure, shortened: as §1

Row | Sequence | PBM binding z-score [1] | PBM binding z-score [2] | PBM binding z-score [3] | PBM binding z-score [4] | PBM binding z-score [5] | PBM binding z-score [6] | PBM binding z-score [7] | PBM binding z-score [8] | PBM binding z-score [9] | PBM binding z-score [10] | PBM binding z-score [11] | PBM binding z-score [12] | PBM binding z-score [13] | PBM binding z-score [14] | PBM binding z-score [15] | PBM binding z-score [16] | PBM binding z-score [17] | PBM binding z-score [18] | PBM binding z-score [19] | PBM binding z-score [20]
1 | ATCGAAAGGTCGAAGTTGAGTATACCCACCCGAA | 4.36 | 3.82 | 0.667 | 3.19 | 1.03 | 4.79 | 3.29 | 3.96 | 1.49 | 3.12 | 0.0828 | 1.59 | 1.1 | 1 | 1.31 | 3.05 | 0.0112 | 3.76 | 0.0634 | 3.84
2 | CATACTGGGCCAAAAAGGTCATTGATGCCGATAA | 3.78 | 4.56 | 3.26 | 4.16 | 0.973 | 4.63 | 2.82 | 3.82 | 1.24 | 3.11 | 3.46 | 3.71 | 0.731 | 0.232 | 2.9 | 4.68 | 3.77 | 5.06 | 2.12 | 3.82
3 | AGTCAAGGTTCATCTAGGTAACGTAAGATATGCT | 5.36 | 4.13 | 1.89 | 2.57 | 0.451 | 3.64 | 3.69 | 3.68 | 1.41 | 2.98 | 1.12 | 3.01 | 1.11 | 1.06 | 1.29 | 2.48 | 1.61 | 2.88 | 0.372 | 2.99
4 | CCGAGTGGGGCAGAAAGGTTACCATACCATCCGG | 0.579 | 0.723 | 0.104 | 0.959 | -0.975 | 2.23 | 1.76 | 2.79 | 0.657 | 2.3 | 1.16 | 1.76 | -1.17 | -1.29 | 0.799 | 1.05 | 0.126 | 1.5 | -0.131 | 1.63
5 | TCTTGTAGATCAAGCCGGTTAAGAAAGCCTGAGT | 0.845 | 0.416 | -0.282 | 0.245 | -0.0874 | 0.538 | -0.597 | 1.31 | 2.88 | 1.97 | 1.95 | 0.218 | -0.157 | -0.013 | 0.0807 | 0.392 | 0.0295 | 0.402 | -0.0189 | 0.123
6 | CGTCCAAGGTCAAGGTCCGTGAAAGAGACTCGAA | 7.33 | 5.22 | 0.155 | 3.84 | 0.0848 | 5.79 | 5.02 | 5.3 | 1.9 | 3.92 | 3.62 | 3.88 | 0.152 | -0.702 | 2.49 | 3.69 | 0.711 | 4.47 | 0.5 | 5.29
7 | GCTAGTTGATCAGTAAAAGGTCACACACCGGTCG | 3.16 | 4.73 | 4.21 | 3.98 | 0.478 | 4.53 | 2.11 | 4.16 | 1.58 | 3.46 | 0.158 | 1.96 | 0.246 | 0.272 | 2.88 | 4.83 | 0.914 | 5.64 | 2.24 | 3.89
8 | CAGACTAGGTCAAGAGGTCAAAGTCCGCTTCCCG | 7.03 | 6.1 | 5.88 | 5.69 | 1.64 | 6.29 | 8.59 | 7.74 | 5.99 | 7.54 | 7.08 | 7.26 | 0.894 | 0.414 | 5.61 | 6.21 | 1.93 | 7.55 | 0.913 | 5.39
9 | CCTACTGGGCCAAAGGTCATTTATTCCAATGCTC | 4.91 | 5.02 | 5.54 | 5.19 | 1.7 | 6.68 | 12.4 | 10.4 | 11 | 11.5 | 5.13 | 6.94 | 0.54 | 0.179 | 5.03 | 5.54 | 1.8 | 6.34 | 2.22 | 4.25
10 | TCTGCTAGGTCAGTTGGTCAGTTAACGAGCTGCC | 0.865 | 0.257 | -0.414 | 0.323 | 0.405 | 1.37 | 0.334 | 1.33 | 0.985 | 1.08 | 2.93 | 2.98 | 1.52 | 0.61 | 0.428 | -0.000879 | -0.602 | 0.398 | -1.15 | 3.3
11 | TAGCCTAGGTCATTGGGCCATTATAGTACGCATC | 4.57 | 3.93 | 1.08 | 2.84 | 0.197 | 4.22 | 4.13 | 3.99 | 1.45 | 3.32 | 3.37 | 4.19 | 0.472 | 0.314 | 2.65 | 1.86 | -0.263 | 2.7 | -0.217 | 3.56
12 | TCATAGAGGTAAACAGGTGAAAGTCCGTAAGTTA | 0.648 | 0.794 | -0.178 | 0.62 | -0.997 | 2.14 | 1.65 | 2.55 | 2.8 | 2.68 | 2.54 | 2.16 | 0.176 | 0.0732 | 0.143 | 0.625 | -0.208 | 1.11 | 0.579 | 0.861
13 | CCAGACAGGTGAGAAGGTAAATCAGCCTCGATTA | 0.109 | 0.108 | -0.129 | 0.141 | -0.154 | 0.484 | 0.39 | 0.456 | 0.0319 | 0.15 | 0.792 | 0.856 | -0.421 | -0.384 | 0.684 | 0.0672 | -0.0292 | 0.359 | -0.00331 | 0.508
14 | TCTTGTAGGTCAAGCAGGTTAAGAAAGCCTGAGT | 5.29 | 4.34 | 1.19 | 3.44 | 0.725 | 5.22 | 7.42 | 6.59 | 4.79 | 6.42 | 7.24 | 8.12 | 1.76 | 1.83 | 1.66 | 3.63 | 0.673 | 3.68 | 0.596 | 4.34
